About 83,000 compounds went through this panel and 20% of them were active in at least one assay; those are over-represented in the sample as a whole.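 Single-dose data. Exposure time 48 hours. Values below 10 considered active.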 Values without a mark were called inactive. Calls of active or inactive are those of the source.
How the values were obtained:
Test in all cases: NCI-60 one-dose screen, 48 h (100 = growth as untreated, 0 = no growth, -100 = all killed)
SK-MEL-2 melanoma = settings: 10 µM unless noted
EKVX NSCLC = settings: 10 µM unless noted
SN12C renal = settings: 10 µM unless noted
UO-31 renal = settings: 10 µM unless noted
TK-10 renal = settings: 10 µM unless noted
ACHN renal = settings: 10 µM unless noted
A498 renal = settings: 10 µM
HL-60(TB) leukemia = settings: 10 µM unless noted
CCRF-CEM leukemia = settings: 10 µM unless noted
MOLT-4 leukemia = settings: 10 µM unless noted
SR leukemia = settings: 10 µM unless noted
RPMI-8226 leukemia = settings: 10 µM unless noted
OVCAR-8 ovarian = settings: 10 µM unless noted
OVCAR-5 ovarian = settings: 10 µM unless noted
OVCAR-4 ovarian = settings: 10 µM unless noted
SK-OV-3 ovarian = settings: 10 µM unless noted
IGROV1 ovarian = settings: 10 µM unless noted
OVCAR-3 ovarian = settings: 10 µM unless noted
HS 578T breast = settings: 10 µM unless noted
CAKI-1 renal = settings: 10 µM unless noted

| SMILES | growth (SK-MEL-2 melanoma) | growth (EKVX NSCLC) | growth (SN12C renal) | growth (UO-31 renal) | growth (TK-10 renal) | growth (ACHN renal) | growth (A498 renal) | growth (HL-60(TB) leukemia) | growth (CCRF-CEM leukemia) | growth (MOLT-4 leukemia) | growth (SR leukemia) | growth (RPMI-8226 leukemia) | growth (OVCAR-8 ovarian) | growth (OVCAR-5 ovarian) | growth (OVCAR-4 ovarian) | growth (SK-OV-3 ovarian) | growth (IGROV1 ovarian) | growth (OVCAR-3 ovarian) | growth (HS 578T breast) | growth (CAKI-1 renal) |
| --- | --- | --- | --- | --- | --- | --- | --- | --- | --- | --- | --- | --- | --- | --- | --- | --- | --- | --- | --- | --- |
| Fc1ccc2c(c1)c(-c1nc(-c3c[nH]c4ncccc34)cs1)cn2CCCCN1CCCCC1 | -76.7% (active) | 23.3% | -84.4% (active) | -86.9% (active) | -86.1% (active) | -97.4% (active) | 63.2% | -70% (active) | -61.4% (active) | -67.7% (active) | -60.2% (active) | -49.6% (active) | -82.9% (active) | -68.2% (active) | -23.8% (active) | -72.6% (active) | -60.5% (active) | -84.3% (active) | -28.6% (active) |  |
| CCOP(=O)(NC[C@H]1O[C@](O)(CO)[C@@H](O)[C@@H]1O)OCC | 98.4% | 91.4% | 100% | 69.9% | 97.2% | 103% | 99.9% | 101% | 101% | 95.9% | 97.1% | 101% | 103% | 112% | 103% | 87.6% | 94.5% | 103% | 96.4% |  |
| CS(=O)(=O)CCN1CC2CCCC(C2)C1 | 105% | 102% | 98.2% | 96.9% | 96.4% | 97.7% |  |  | 97.2% | 102% | 93.9% | 101% | 104% | 102% | 102% | 100% | 115% | 110% | 102% | 97.1% |
| CC[C@H](C)[C@H](NC(=O)[C@H]1CCCCN1C)C(=O)N(C)[C@H](CCc1nc(C(=O)N[C@@H](Cc2ccccc2)C[C@H](C)C(=O)OC)cs1)C(C)C | 32.7% | 47.3% | 28.9% | 43.5% | 54.3% | 29.3% | -2.22% (active) | -21.2% (active) | 12.8% | 15% | 13.2% | 15.5% | 23.2% | 49.3% | 43.6% | 8.81% (active) | 26.8% | -18.6% (active) | 39.2% |  |
| O=[N+]([O-])c1cc(I)cc([N+](=O)[O-])c1 | 96.8% | 99.9% | 103% | 108% | 117% | 121% | 111% | 125% | 100% | 97.1% | 104% | 101% | 108% | 119% | 79.4% | 125% | 108% | 107% | 122% |  |
| Nc1c(F)cc(-c2nc3cc(F)ccc3[se]2)cc1F | 107% | 47.6% | 85.9% | 60.2% | 27.7% | 68.7% | 38.9% | 83.5% | 88.7% | 78.7% | 20.6% | 48.8% | 95.5% | 31.1% | 48.9% | 61.4% | 19.5% | 71.3% | 94.7% |  |
| COc1cc([C@@H]2c3cc4c(cc3[C@H](OC(C)=O)[C@H]3COC(=O)[C@H]23)OCO4)cc(OC)c1OC | 33.2% | 38.3% | 31.9% | 43.7% | 65.9% | 28.7% | -7.56% (active) | -24.8% (active) | 14.4% | 16.7% | 9.46% (active) | 23.4% | 21.1% | 56.4% | 41.3% | 39.3% | 21.2% | 1.52% (active) | 46.6% |  |
| COC(=O)[C@@H](C)C[C@H](Cc1ccccc1)NC(=O)c1csc(CC[C@H](C(C)C)N(C)C(=O)[C@@H](NC(=O)[C@H]2CCCCN2C)C(C)C)n1 | 35.7% | 40.8% | 36.5% | 48.8% | 60.5% | 45.2% | 0.74% (active) | -34.4% (active) | 13.8% | 14.4% | 15.9% | 19.8% | 20.6% | 54% | 53.2% | 37.7% | 32.4% | -5.55% (active) | 33.2% |  |

From PubChem BioAssay (NCI)
